# Experiments:
# Assay in all cases: DAPPL (digital affinity profiling via proximity ligation, sequencing); 10 mM Tris-HCl pH 7.5, 50 mM NaCl, 1 mM DTT, 4% glycerol, room temperature, 30 min; GST-TFs on glutathione beads, 16-mer random dsDNA library, 0.1% formaldehyde crosslink after washing; high values mean tight binding
# FLI1 = target: T1, FLI1 (Homo sapiens, UniProt Q01543 1-452); conditions: protein: recombinant; tags: N-terminal GST; dsDNA, one strand shown
# T1 sequence: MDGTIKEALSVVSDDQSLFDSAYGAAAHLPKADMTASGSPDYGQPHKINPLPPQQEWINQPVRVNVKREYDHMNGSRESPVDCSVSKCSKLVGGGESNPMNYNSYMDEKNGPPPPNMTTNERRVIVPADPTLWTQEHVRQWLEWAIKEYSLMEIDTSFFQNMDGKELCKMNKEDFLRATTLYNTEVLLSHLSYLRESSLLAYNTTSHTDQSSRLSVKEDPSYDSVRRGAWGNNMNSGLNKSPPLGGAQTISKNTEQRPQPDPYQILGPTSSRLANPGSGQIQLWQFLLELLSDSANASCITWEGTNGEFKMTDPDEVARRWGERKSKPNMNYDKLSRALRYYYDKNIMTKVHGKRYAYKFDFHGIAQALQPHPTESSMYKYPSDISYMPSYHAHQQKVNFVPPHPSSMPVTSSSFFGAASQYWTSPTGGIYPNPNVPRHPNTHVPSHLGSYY
# Procedure, shortened: (§1)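 Human transcription factors were made in yeast as GST fusions, captured on glutathione beads and barcoded with DNA. With a tag-only sample included, the pool was incubated with 200 nmole of a random double-stranded 16-mer DNA library in Tris/NaCl/DTT/glycerol buffer at room temperature for 30 min, then crosslinked with 0.1% formaldehyde after washing, ligated by proximity, amplified and sequenced. For binding signal, each hexamer's read frequency for a factor is divided by its frequency for the tag-only sample.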
# ELK1 = target: T2, ELK1 (Homo sapiens, UniProt P19419 1-428); conditions: protein: recombinant; tags: N-terminal GST; dsDNA, one strand shown
# T2 sequence: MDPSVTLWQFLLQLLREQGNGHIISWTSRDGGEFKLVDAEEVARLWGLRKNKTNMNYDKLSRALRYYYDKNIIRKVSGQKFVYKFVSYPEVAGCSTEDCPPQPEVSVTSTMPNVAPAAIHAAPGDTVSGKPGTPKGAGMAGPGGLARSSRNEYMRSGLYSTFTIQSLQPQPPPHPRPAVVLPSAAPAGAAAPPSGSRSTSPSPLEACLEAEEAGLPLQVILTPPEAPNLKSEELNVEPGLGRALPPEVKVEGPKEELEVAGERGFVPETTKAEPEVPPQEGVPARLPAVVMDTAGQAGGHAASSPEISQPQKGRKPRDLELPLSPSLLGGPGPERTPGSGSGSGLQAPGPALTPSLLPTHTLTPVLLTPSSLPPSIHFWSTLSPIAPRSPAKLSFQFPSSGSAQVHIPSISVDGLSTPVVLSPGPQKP
# Procedure, shortened: as §1
# GABPA = target: T3, GABPA (Homo sapiens, UniProt Q06546 1-454); conditions: protein: recombinant; tags: N-terminal GST; dsDNA, one strand shown
# T3 sequence: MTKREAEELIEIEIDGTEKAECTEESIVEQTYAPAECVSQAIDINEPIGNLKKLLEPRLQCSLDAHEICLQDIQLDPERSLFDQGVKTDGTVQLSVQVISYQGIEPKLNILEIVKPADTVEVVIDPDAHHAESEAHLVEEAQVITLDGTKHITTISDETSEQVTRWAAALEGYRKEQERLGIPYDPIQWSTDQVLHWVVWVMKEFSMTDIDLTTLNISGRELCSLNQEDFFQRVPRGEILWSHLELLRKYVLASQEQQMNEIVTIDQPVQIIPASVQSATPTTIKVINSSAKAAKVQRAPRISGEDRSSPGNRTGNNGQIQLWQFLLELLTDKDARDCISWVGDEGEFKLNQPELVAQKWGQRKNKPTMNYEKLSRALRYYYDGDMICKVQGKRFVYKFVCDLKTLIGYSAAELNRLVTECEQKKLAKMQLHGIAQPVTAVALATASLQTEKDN
# Procedure, shortened: as §1
# ERG = target: T4, ERG (Homo sapiens, UniProt P11308 1-479); conditions: protein: recombinant; tags: N-terminal GST; dsDNA, one strand shown
# T4 sequence: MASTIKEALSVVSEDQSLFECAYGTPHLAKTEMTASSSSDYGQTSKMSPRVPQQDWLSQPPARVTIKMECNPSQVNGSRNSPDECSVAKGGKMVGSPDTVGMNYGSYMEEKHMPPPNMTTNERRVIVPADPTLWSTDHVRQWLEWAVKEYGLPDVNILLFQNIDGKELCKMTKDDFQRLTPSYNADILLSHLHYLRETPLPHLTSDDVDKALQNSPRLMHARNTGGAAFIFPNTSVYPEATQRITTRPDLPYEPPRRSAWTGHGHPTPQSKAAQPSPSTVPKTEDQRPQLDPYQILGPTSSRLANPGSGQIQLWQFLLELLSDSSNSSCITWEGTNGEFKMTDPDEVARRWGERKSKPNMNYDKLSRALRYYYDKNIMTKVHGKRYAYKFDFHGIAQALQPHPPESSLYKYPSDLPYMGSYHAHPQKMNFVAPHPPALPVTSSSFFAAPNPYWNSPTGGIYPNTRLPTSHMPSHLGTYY
# Procedure, shortened: as §1
# ELF1 = ELF1 (Homo sapiens, UniProt P32519 1-619); conditions: protein: recombinant; tags: N-terminal GST; dsDNA, one strand shown
# Procedure, shortened: as §1
# EHF = target: T5, EHF (Homo sapiens, UniProt Q9NZC4 1-300); conditions: protein: recombinant; tags: N-terminal GST; dsDNA, one strand shown
# T5 sequence: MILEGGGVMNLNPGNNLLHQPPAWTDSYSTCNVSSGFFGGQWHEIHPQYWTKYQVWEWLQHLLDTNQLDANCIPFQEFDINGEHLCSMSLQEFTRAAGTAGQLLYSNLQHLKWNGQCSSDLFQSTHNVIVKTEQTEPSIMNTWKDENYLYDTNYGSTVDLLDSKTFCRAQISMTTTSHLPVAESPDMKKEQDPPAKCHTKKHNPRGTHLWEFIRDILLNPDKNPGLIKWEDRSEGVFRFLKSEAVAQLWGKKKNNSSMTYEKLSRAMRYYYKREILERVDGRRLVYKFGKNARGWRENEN
# Procedure, shortened: as §1
# SPI1 = SPI1 (Homo sapiens, UniProt P17947 1-270); conditions: protein: recombinant; tags: N-terminal GST; dsDNA, one strand shown
# Procedure, shortened: as §1
# SPIB = SPIB (Homo sapiens, UniProt Q01892 1-262); conditions: protein: recombinant; tags: N-terminal GST; dsDNA, one strand shown
# Procedure, shortened: as §1
# ELK3 = target: T6, ELK3 (Homo sapiens, UniProt P41970 1-407); conditions: protein: recombinant; tags: N-terminal GST; dsDNA, one strand shown
# T6 sequence: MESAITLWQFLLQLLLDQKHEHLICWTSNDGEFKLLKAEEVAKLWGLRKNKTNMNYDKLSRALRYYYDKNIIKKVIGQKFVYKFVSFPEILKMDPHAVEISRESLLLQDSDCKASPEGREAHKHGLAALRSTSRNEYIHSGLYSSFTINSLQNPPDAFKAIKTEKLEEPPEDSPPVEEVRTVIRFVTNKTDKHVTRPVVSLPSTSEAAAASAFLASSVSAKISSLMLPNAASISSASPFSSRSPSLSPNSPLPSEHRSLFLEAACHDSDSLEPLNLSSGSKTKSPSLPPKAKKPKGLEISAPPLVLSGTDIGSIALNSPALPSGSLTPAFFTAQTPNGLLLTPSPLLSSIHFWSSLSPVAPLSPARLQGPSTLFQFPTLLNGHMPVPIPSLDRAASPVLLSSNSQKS
# Procedure, shortened: as §1
# FEV = target: T7, FEV (Homo sapiens, UniProt Q99581 1-238); conditions: protein: recombinant; tags: N-terminal GST; dsDNA, one strand shown
# T7 sequence: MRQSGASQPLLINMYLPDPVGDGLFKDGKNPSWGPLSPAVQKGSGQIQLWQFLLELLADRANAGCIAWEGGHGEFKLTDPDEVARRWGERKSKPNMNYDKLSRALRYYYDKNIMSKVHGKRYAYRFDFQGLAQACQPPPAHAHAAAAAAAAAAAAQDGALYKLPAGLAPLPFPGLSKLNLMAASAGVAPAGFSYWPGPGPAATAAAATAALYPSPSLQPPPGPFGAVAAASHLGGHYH
# Procedure, shortened: as §1
# ETV5 = ETV5 (Homo sapiens, UniProt P41161 1-510); conditions: protein: recombinant; tags: N-terminal GST; dsDNA, one strand shown
# Procedure, shortened: as §1
# HSF1 = HSF1 (Homo sapiens, UniProt Q00613 1-529); conditions: protein: recombinant; tags: N-terminal GST; chain copies: 3; dsDNA, one strand shown
# Procedure, shortened: as §1
# SPIC = target: T8, SPIC (Homo sapiens, UniProt Q8N5J4 1-248); conditions: protein: recombinant; tags: N-terminal GST; dsDNA, one strand shown
# T8 sequence: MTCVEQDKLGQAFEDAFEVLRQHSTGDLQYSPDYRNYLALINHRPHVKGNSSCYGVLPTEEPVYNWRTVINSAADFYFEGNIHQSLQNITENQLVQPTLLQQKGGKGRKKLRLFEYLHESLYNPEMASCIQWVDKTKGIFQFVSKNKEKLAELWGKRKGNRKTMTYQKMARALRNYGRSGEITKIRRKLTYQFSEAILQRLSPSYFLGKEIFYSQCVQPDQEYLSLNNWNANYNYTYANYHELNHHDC
# Procedure, shortened: as §1
# ELF4 = ELF4 (Homo sapiens, UniProt Q99607 1-663); conditions: protein: recombinant; tags: N-terminal GST; dsDNA, one strand shown
# Procedure, shortened: as §1
# ETV2 = target: T9, ETV2 (Homo sapiens, UniProt O00321 1-342); conditions: protein: recombinant; tags: N-terminal GST; dsDNA, one strand shown
# T9 sequence: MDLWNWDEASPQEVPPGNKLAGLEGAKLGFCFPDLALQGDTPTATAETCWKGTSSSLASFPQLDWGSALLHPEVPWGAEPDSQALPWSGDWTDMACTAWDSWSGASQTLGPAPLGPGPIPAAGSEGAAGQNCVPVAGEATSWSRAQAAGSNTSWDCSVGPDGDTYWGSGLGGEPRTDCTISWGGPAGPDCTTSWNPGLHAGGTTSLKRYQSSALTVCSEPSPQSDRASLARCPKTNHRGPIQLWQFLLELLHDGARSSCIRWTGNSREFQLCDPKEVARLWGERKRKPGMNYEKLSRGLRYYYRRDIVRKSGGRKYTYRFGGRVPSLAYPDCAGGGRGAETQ
# Procedure, shortened: as §1
# ELF3 = target: T10, ELF3 (Homo sapiens, UniProt P78545 1-371); conditions: protein: recombinant; tags: N-terminal GST; dsDNA, one strand shown
# T10 sequence: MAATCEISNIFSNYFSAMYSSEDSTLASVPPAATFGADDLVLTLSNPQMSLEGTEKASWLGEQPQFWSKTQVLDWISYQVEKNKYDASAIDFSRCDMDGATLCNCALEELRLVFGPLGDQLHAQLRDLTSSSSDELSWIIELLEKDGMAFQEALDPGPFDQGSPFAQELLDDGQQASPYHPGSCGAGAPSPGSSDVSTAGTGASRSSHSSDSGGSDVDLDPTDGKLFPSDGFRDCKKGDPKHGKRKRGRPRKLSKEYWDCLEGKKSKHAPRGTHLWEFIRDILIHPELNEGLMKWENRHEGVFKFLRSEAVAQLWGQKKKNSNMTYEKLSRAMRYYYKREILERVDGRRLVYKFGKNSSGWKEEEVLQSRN
# Procedure, shortened: as §1
# CRX = CRX (Homo sapiens, UniProt O43186 1-299); conditions: protein: recombinant; tags: N-terminal GST; dsDNA, one strand shown
# Procedure, shortened: as §1
# ETV1 = ETV1 (Homo sapiens, UniProt P50549 1-477); conditions: protein: recombinant; tags: N-terminal GST; dsDNA, one strand shown
# Procedure, shortened: as §1
# Chain of ELF4 (Q99607 whole entry): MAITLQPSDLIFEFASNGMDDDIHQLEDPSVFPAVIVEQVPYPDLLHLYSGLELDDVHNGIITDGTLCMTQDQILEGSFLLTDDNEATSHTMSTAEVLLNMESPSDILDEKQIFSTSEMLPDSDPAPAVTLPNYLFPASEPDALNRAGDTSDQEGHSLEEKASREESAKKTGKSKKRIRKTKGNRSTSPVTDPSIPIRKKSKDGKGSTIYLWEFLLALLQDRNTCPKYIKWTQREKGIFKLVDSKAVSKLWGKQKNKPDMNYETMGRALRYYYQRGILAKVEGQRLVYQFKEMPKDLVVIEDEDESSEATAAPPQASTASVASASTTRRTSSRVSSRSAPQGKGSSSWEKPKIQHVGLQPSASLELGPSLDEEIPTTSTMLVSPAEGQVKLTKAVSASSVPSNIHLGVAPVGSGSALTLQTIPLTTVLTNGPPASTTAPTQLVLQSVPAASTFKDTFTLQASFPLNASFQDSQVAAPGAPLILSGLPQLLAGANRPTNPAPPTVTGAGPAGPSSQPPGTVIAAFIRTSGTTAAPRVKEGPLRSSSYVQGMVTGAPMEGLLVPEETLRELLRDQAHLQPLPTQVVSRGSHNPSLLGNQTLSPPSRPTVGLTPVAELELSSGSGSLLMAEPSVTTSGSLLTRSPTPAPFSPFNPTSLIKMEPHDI
# Chain of SPIB (Q01892 whole entry): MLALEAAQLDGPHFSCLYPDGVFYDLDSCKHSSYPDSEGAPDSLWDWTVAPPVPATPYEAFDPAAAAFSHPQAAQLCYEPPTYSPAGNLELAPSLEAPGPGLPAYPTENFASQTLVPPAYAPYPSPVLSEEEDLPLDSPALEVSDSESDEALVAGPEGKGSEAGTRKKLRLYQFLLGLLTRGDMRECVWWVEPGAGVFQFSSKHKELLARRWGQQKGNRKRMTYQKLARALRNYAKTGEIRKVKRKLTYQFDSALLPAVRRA
# Chain of ETV5 (P41161 whole entry): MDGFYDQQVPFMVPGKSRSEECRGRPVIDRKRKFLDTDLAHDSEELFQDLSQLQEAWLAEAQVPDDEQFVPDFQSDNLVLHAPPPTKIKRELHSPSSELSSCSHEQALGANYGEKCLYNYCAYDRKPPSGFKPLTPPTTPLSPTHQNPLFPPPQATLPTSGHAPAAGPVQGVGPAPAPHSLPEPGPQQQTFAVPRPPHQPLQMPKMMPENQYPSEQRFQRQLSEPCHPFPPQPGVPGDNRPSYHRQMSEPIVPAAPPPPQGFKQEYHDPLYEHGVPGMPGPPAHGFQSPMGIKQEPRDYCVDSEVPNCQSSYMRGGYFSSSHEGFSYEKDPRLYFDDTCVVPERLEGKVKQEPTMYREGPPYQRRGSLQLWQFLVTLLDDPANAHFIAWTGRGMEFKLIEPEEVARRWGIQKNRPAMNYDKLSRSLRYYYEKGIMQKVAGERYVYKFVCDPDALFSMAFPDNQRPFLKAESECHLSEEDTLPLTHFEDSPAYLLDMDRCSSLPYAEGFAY
# Chain of CRX (O43186 whole entry): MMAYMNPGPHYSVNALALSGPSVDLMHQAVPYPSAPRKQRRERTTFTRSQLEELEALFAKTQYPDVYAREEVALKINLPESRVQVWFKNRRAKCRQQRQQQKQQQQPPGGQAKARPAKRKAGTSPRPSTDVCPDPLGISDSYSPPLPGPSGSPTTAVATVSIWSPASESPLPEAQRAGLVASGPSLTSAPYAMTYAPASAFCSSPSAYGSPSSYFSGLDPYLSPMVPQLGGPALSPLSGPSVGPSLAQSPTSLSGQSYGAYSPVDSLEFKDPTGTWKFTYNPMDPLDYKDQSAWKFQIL
# Chain of ETV1 (P50549 whole entry): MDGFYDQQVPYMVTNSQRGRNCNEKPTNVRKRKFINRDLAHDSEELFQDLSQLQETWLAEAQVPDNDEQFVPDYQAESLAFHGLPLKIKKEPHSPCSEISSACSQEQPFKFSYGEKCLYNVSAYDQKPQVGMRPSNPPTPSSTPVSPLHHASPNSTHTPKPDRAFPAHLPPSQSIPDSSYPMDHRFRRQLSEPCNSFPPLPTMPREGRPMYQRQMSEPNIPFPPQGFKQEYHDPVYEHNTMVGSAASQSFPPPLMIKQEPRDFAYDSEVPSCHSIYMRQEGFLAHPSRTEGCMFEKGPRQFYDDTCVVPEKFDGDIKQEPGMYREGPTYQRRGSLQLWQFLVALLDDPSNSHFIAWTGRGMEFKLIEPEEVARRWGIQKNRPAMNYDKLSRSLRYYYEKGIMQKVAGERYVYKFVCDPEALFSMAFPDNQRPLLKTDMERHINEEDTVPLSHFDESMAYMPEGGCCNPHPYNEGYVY
# Chain of ELF1 (P32519 whole entry): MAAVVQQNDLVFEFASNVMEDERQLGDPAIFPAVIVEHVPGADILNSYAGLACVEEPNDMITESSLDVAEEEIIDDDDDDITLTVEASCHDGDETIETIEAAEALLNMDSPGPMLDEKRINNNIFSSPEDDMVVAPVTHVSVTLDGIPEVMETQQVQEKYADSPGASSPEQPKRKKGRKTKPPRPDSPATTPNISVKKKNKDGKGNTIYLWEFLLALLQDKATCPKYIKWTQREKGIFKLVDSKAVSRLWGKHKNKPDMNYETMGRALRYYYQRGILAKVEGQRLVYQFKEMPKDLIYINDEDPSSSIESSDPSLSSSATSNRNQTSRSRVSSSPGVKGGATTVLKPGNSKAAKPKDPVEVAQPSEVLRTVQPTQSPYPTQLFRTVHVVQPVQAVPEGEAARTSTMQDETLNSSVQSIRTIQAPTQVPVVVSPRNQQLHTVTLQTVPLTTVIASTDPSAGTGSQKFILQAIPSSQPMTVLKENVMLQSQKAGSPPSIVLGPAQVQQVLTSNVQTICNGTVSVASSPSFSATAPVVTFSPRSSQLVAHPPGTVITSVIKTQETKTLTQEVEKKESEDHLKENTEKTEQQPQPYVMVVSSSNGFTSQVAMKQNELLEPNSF
# Chain of HSF1 (Q00613 whole entry): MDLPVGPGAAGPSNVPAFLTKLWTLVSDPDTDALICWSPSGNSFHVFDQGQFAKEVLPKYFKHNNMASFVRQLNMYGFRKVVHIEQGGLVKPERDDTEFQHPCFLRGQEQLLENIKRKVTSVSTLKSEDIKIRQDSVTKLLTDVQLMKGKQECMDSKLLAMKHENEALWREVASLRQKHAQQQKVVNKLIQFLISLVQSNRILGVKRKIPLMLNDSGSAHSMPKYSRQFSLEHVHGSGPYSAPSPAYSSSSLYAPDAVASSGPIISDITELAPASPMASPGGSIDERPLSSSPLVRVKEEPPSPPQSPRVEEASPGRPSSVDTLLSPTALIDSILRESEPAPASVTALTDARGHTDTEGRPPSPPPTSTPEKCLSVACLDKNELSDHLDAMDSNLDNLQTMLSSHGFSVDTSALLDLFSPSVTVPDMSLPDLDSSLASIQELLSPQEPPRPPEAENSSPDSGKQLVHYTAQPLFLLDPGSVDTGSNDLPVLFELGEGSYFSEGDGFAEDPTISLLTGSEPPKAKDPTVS
sequence,measurement,setting,value
ATCAAT,binding signal,FLI1,"1.12 fold enrichment (6-mer frequency, TF over GST control)"
same,binding signal,ELK1,"1.01 fold enrichment (6-mer frequency, TF over GST control)"
same,binding signal,GABPA,"1.16 fold enrichment (6-mer frequency, TF over GST control)"
same,binding signal,ERG,"1.04 fold enrichment (6-mer frequency, TF over GST control)"
same,binding signal,ELF1,"1.15 fold enrichment (6-mer frequency, TF over GST control)"
same,binding signal,EHF,"1.02 fold enrichment (6-mer frequency, TF over GST control)"
same,binding signal,SPI1,"1.06 fold enrichment (6-mer frequency, TF over GST control)"
same,binding signal,SPIB,"1.07 fold enrichment (6-mer frequency, TF over GST control)"
same,binding signal,ELK3,"1.06 fold enrichment (6-mer frequency, TF over GST control)"
same,binding signal,FEV,"1.05 fold enrichment (6-mer frequency, TF over GST control)"
same,binding signal,ETV5,"1.1 fold enrichment (6-mer frequency, TF over GST control)"
same,binding signal,HSF1,"1.14 fold enrichment (6-mer frequency, TF over GST control)"
same,binding signal,SPIC,"1.06 fold enrichment (6-mer frequency, TF over GST control)"
same,binding signal,ELF4,"1.1 fold enrichment (6-mer frequency, TF over GST control)"
same,binding signal,ETV2,"1.16 fold enrichment (6-mer frequency, TF over GST control)"
same,binding signal,ELF3,"1.12 fold enrichment (6-mer frequency, TF over GST control)"
same,binding signal,CRX,"1.32 fold enrichment (6-mer frequency, TF over GST control)"
same,binding signal,ETV1,"1.06 fold enrichment (6-mer frequency, TF over GST control)"

# Reference: paper PMC7862700, “An all-to-all approach to the identification of sequence-specific readers for epigenetic DNA modifications on cytosine”
